# Measured values from PMC5540273 (PLoS ONE, 2017).
# Test system: TGFBR1
# 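Further: kd values determined as follow-up on hits from a single-replicate KINOMEscan panel screen.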
row,Structure (SMILES),Kd [µM]
1,O=C(c1ccc(-c2cc(-c3c[nH]nc3-c3ccccn3)ccn2)cc1)N1CCOCC1 [GW812171],0.18
2,c1ccc(-c2n[nH]cc2-c2ccnc3ccccc23)nc1 [GW271431],0.11
3,N#Cc1ccc(-c2cc(-c3c[nH]nc3-c3ccccn3)ccn2)cc1 [GW693028],0.15

# Test system: T1, VPS34
# T1 construct: gene PIK3C3
row,Structure (SMILES),Kd [µM]
1,Cc1cn2c(=O)cc(N3CCOCC3)nc2n1Cc1cccc(Cl)c1Cl [GSK2334006],0.0022
2,N#Cc1c(N2CCOCC2)sc(-c2ccn[nH]2)c1-c1ccc(Cl)cc1,0.058
3,Cc1cccc(Cn2ccn3c(=O)cc(N4CCOCC4)nc23)c1 [GSK2297542],0.075
4,O=c1cc(N2CCOCC2)nc2n(Cc3cccc(C(F)(F)F)c3)ccn12 [GSK2297543],0.13
5,NS(=O)(=O)c1cccc(-c2ccc3ncc(N4CCOCC4)nc3c2)c1 [GSK1535721],> 10
6,O=c1cc(N2CCOCC2)nc2n(Cc3cccc(F)c3)ccn12 [GSK2297430],0.033
7,O=c1cc(N2CCOCC2)nc2n(Cc3cccc(Cl)c3Cl)c(C3CC3)nn12 [GSK2358994],0.00039
8,O=c1cc(N2CCOCC2)nc2n(Cc3cccc4ccccc34)ccn12 [GSK2333389],0.06

# Test system: VRK2
row,Structure (SMILES),Kd [µM]
1,COc1ccc(Nc2nccc(N3CCC(NC(=O)Nc4cccc(C(C)=O)c4)C3)n2)cc1 (centres unmarked) [GSK1379731],> 10
2,CN(C(=O)c1ccc(-c2cc(-c3c[nH]nc3-c3ccccn3)ccn2)cc1)C1CCOCC1 [GW810083],> 10
3,CC(C)(C)n1cnc2c(N)ncnc21 [SKF-97359],> 10
